The campaign covered roughly 340,000 compounds. About 240 (0.071%) were called active. The sample as a whole holds a higher share of actives than the screen did. Unmarked numbers belong to inactive results.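 The calls were made as follows: active = activation above the mean of all tested compounds plus 3 SD, set per screening campaign (cut at about 17% in these data); inactive = the rest.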
Target: Insulin-degrading enzyme (Homo sapiens) (UniProt P14735)
Assay: enhanced cellular IDE Abeta cleavage – fluorescence polarization, HEK cells, FAbeta-B substrate, primary screen (AID 493087)
Conditions: at 5.96 µM, stronger effect = higher value, 0% vehicle, 100% cell-free pure enzyme wells

Sequence of Insulin-degrading enzyme (Homo sapiens) (P14735 whole entry, looked up): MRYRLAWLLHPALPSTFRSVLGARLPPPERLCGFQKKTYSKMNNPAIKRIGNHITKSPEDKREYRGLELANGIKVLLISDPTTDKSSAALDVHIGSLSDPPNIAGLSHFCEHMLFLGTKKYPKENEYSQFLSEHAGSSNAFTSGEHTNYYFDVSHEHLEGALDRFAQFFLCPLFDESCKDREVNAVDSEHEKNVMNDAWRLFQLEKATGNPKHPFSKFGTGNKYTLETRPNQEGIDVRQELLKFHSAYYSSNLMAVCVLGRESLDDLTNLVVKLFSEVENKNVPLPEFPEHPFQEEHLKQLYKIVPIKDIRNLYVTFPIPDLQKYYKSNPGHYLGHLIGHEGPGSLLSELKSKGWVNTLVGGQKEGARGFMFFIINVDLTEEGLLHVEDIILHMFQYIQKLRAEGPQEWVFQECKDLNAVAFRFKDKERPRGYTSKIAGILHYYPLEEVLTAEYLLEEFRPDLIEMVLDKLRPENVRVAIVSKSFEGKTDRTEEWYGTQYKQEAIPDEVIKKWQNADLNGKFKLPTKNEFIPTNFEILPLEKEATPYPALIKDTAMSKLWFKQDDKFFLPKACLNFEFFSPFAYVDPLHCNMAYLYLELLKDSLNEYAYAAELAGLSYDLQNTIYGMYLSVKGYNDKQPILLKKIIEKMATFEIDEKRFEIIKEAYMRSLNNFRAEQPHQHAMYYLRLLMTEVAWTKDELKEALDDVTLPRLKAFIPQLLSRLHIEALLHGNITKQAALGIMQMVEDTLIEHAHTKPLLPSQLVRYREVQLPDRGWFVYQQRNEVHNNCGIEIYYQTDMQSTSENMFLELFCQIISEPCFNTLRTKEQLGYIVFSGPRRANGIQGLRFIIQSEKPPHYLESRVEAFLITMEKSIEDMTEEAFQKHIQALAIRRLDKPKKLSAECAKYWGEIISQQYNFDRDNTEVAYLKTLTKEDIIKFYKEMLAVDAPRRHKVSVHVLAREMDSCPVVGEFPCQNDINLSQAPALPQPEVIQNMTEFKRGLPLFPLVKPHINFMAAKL

Q: With `N#Cc1cccc(CN2CCC(=O)N([C@H](CO)c3ccccc3)CC2)c1` as the compound, how does the activation read?
A: 2.37%

Q: For `CCOC(=O)C1(C(F)(F)F)N=C(N(C)C)OC(N(C)C)=N1`, which activation is on record?
A: 8.14%

Q: `C#CCOCCOCCOCCNc1nc(N2CCN(C(=O)CCCCCCCCCCNC(=O)[C@H]([C@@H](C)CC)n3cc(CCCCN=C(N)N)nn3)CC2)nc(N2CCN(C(=O)CCCCCCCCCCNC(=O)[C@H](CO)n3cc(CCCSC)nn3)CC2)n1` was tested. Which activation did it give?
A: 58% (active)

Q: For `COc1ccc(-c2csc3ncnc(Oc4ccc5c(C)cc(=O)oc5c4)c23)cc1`, which activation is on record?
A: -0.97%

Q: Which activation does the source give for `CCN(CC)CCCC(C)n1c2nc(=O)[nH]c(=O)c-2nc2cc(Cl)ccc21` (centres undefined) here?
A: 75.3% (active)

Q: With `CCn1c(=O)cc(SCC(=O)NCc2ccc3c(c2)OCO3)c2ccccc21` as the compound, how does the activation read?
A: 2.55%

Q: How did the activation turn out when `CCCCCCCCCCOC(=O)Cn1c(COc2ccc(C)cc2)[n+](C)c2ccccc21` was run?
A: 21.7% (active)

Q: With `NC(=O)COC(=O)c1ccc2c(c1)C(=O)N(Cc1ccco1)C2=O` as the compound, how does the activation read?
A: 1.77%

Q: How did the activation turn out when `O=c1c([N+](=O)[O-])cccn1Cc1ccc(F)cc1Cl` was run?
A: -1.28%

Q: `NS(=O)(=O)c1ccc(NC(=O)COC(=O)c2c3c(nc4ccccc24)/C(=C\c2ccc4c(c2)OCO4)CCC3)cc1` was tested. Which activation did it give?
A: 1.16%

Q: For `COc1ccc(C2C(C#N)=C(N)Oc3n[nH]c(C)c32)cc1CN1CCN(c2ccc(F)cc2)CC1` (centres undefined), which activation is on record?
A: -3.14%

Q: For `CCC(=O)NNc1cc(=O)c2c(=O)n(C)c(=O)n(C)c2[nH]1`, which activation is on record?
A: 3.85%

Q: How did the activation turn out when `COc1cc2c3c(c1)/C(=C1/SC(=S)NC1=O)C(=O)N3C(C)(C)C=C2C` was run?
A: 3.91%

Q: Which activation does the source give for `Cc1cccc(NC(=O)c2cccc(C(=O)Nc3cccc(C)c3C)n2)c1C` here?
A: -1.85%

Q: For `CNC(=O)NC(=O)C(OC(=O)c1cccc(S(=O)(=O)N2CCCCC2)c1)c1ccccc1` (centres undefined), which activation is on record?
A: -3.23%

Q: With `Cc1cc2oc(C(=O)Nc3c(C)n(C)n(-c4ccccc4)c3=O)c(C)c2cc1Cl` as the compound, how does the activation read?
A: 1.29%

Q: `Cc1ccccc1OC/C(O)=C(\C#N)c1nc2ccccc2[nH]1` was tested. Which activation did it give?
A: 22.2% (active)

Q: With `O=C1CCC[C@@H]2CC(N3CCCCC3)C[C@@H]3CCN1[C@H]23` (some centres undefined) as the compound, how does the activation read?
A: 3.58%

Q: Which activation does the source give for `O=C(Nc1nn(Cc2ccccc2F)cc1Br)c1cccs1` here?
A: 2.02%

Q: With `Oc1ccc(C2Nc3cccc4cccc(c34)N2)cc1` as the compound, how does the activation read?
A: 19.4% (active)

Q: With `COc1cccc(NC(=O)CC(c2ccc(OC(C)C)cc2)c2ccccc2OC)c1` (centres undefined) as the compound, how does the activation read?
A: 5.55%

Q: For `CC1=C/C(=N\OS(=O)(=O)c2ccccc2)C=CC1=O`, which activation is on record?
A: -10.8%

Q: With `O=C(NCCCn1ccnc1)C(=O)NCC1OCCN1S(=O)(=O)c1cc(F)ccc1F` (centres undefined) as the compound, how does the activation read?
A: 4.73%

Q: Which activation does the source give for `COc1ccc(-n2ncc3c2CC(C)(C)CC3NC(=O)CCc2c(C)nn(C)c2C)cc1` (centres undefined) here?
A: 5.01%

Q: Which activation does the source give for `O=C(CNC(=O)OCc1ccccc1)Oc1cc2oc(=O)cc(-c3ccccc3)c2cc1Cl` here?
A: 3.87%

Q: With `O=C(CCC(=O)N1CCN(S(=O)(=O)c2ccc(Cl)cc2)CC1)NCc1cccc(C(F)(F)F)c1` as the compound, how does the activation read?
A: 2.14%

Q: For `CCN1CCN(c2cc3nc(C)n(Cc4ccccc4)c(=O)c3cc2NC(=O)c2ccccc2F)CC1`, which activation is on record?
A: 2.61%

Q: `CC(=O)N1CCCc2cc(S(=O)(=O)N3CCCC(C(=O)N4CCN(c5cccc(Cl)c5)CC4)C3)ccc21` (centres undefined) was tested. Which activation did it give?
A: 1.25%

Q: `Cc1cc(=O)oc(C)c1C(=O)NCCN(C)Cc1ccccc1` was tested. Which activation did it give?
A: -4.58%

Q: `CN(C)C(=O)c1cc(Br)ccc1Cl` was tested. Which activation did it give?
A: 7.04%

Q: How did the activation turn out when `Cc1noc(C)c1NC(=O)Nc1cccc2c1O[C@H](CN(C)S(=O)(=O)c1c(C)noc1C)[C@@H](C)CN([C@H](C)CO)C2=O` was run?
A: -2.65%

Q: With `CC(C)C(NC(=O)c1c(F)cccc1F)C(=O)NNC(=O)c1ccccc1` (centres undefined) as the compound, how does the activation read?
A: 5.51%

Q: Which activation does the source give for `CCOC(=O)C1CCCN(S(=O)(=O)c2ccc3c(c2)C(C)(C)C(=O)N3C)C1` (centres undefined) here?
A: 4.3%

Q: Which activation does the source give for `CC(=O)N1c2ccc(S(=O)(=O)N3CCCC(C(=O)Nc4cccc(F)c4)C3)cc2CC1C` (centres undefined) here?
A: 5.74%

Q: `Cn1nccc1C(=O)N1CCCC(C(=O)c2ccc(Oc3ccccc3)cc2)C1` (centres undefined) was tested. Which activation did it give?
A: -8.2%

Q: `O=C1/C(=C\c2ccc(O)cc2)CCC1CNc1ccc(Cl)cc1` (centres undefined) was tested. Which activation did it give?
A: -1.61%

Q: `O=C(O)c1ccc(S(=O)(=O)N2CCC(Cc3ccccc3)CC2)cc1` was tested. Which activation did it give?
A: -5.76%

Q: Which activation does the source give for `C=CCn1c(=O)c(C(=O)NCc2ccc3c(c2)OCO3)c(O)c2ccccc21` here?
A: 3.17%

Q: With `CCOc1ccc(S(=O)(=O)N2CCCCCC2)c2ccccc12` as the compound, how does the activation read?
A: 7.79%

— PubChem BioAssay AID493087 (The Scripps Research Institute Molecular Screening Center, 2011)
